Experiment in all cases: NCI-60 one-dose screen, 48 h (100 = growth as untreated, 0 = no growth, -100 = all killed)
Common to all, as to settings: 10 µM unless noted

Experiment [1] relates to NCI-H23 lung.
In experiment [2] the test system is NCI-H226 lung.
Experiment [3] deals with NCI-H322M lung.
Experiment [4] relates to HOP-62 NSCLC.
The test system of experiment [5] is NCI-H460 lung.
For experiment [6], the system named is HOP-92 NSCLC.
Experiment [7] deals with NCI-H522 lung.
Experiment [8] has as its system A549/ATCC NSCLC.
In experiment [9] the test system is 786-0 renal.
The test system of experiment [10] is COLO 205 colon.

The structures appear in SMILES notation. About 83,000 compounds went through this panel and 20% of them were active in at least one assay; those are over-represented in the sample as a whole.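 For each line, cells grew in 96-well plates with the test compound present at a single concentration for 48 hours.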 A number with no mark means an inactive call. Activity calls are given as the source filed them. The calls were made as follows: active = growth percent below 10; inactive = the rest.

Data on 13 molecules can be found in PubChem BioAssay (NCI).

In the case of `CCOC(=O)c1c2ncccc2n2c(=O)n(-c3ccccc3C)nnc12`, the growth in experiment [1] is 93.6%; in [2], 97.4%; in [3] it was 89.3%; in [4] it was 78.6%; in experiment [5] it was 95%; in experiment [6], 128%. The growth in [7] is 93.3%; in [8], 102%; in experiment [9], 98%; in experiment [10] it was 108%.
As for `CCN1C(=O)N(CC)C2Nn3c(s/c(=C\c4cccc([N+](=O)[O-])c4)c3=O)=NC21` (stereo not given), the growth in experiment [1] is 57.7%; in experiment [2], 88%; in [3] it was 64.3%; in experiment [4] it was 62.3%; in [5], 23.8%; in [6], 75.8%. The growth in experiment [7] was 18.5%; in experiment [8] it was 45.1%; in experiment [9], 36%; in experiment [10], 6.72% (active).
For the molecule `COc1cc(C(=O)/C=C/c2c(C(F)(F)F)nc3sccn23)cc(OC)c1OC`, the growth in [1] was 1.76% (active); in [2], 29.1%; in experiment [3], 13.8%; in experiment [4], 4.69% (active); in experiment [5], -72.1% (active); in [6] it was 40.1%. In addition, the growth was -63.1% (active) in [7], 11.3% in experiment [8], 3.07% (active) in experiment [9] and -76.7% (active) in experiment [10].
With `COc1cccc(/C=C/C(=O)c2c(C)nc3ccccc3c2/C=C/c2ccc(C)cc2)c1OC`, the growth in [1] is 49.7%; in [2], 62.8%; in experiment [3], 82.1%; in experiment [4] it was 70%; in [5], 26.1%; in experiment [6] it was 76.4%. Moreover, the growth was 50.5% in [7], 94.3% in [8], 74.5% in experiment [9] and 80.6% in experiment [10].
Take `Cc1nn(-c2ccccc2)c(Cl)c1/C=C(/NC(=O)c1ccccc1)c1nc2ccccc2[nH]1`: the growth in [1] is 106%; in experiment [2] it was 108%; in experiment [3], 90.3%; in experiment [4] it was 99%; in [5] it was 109%; in [6], 82.6%. Besides, the growth in experiment [7] was 86.6%; in experiment [8] it was 90%; in experiment [9], 90.2%; in experiment [10], 83.6%.
For `Cc1ccc(S(=O)(=O)NCC[C@@H]2C[C@H]2c2cc3ccccc3s2)cc1`, the growth in [1] was 93.2%; in [2] it was 87.8%; in experiment [3], 101%; in experiment [4], 108%; in [5] it was 104%; in [6], 101%. The growth in experiment [7] was 85.3%; in experiment [8] it was 98.5%; in experiment [9], 100%; in experiment [10] it was 120%.
Turning to `CCOc1ccccc1-c1cc(-c2cccs2)c(C#N)c(=O)[nH]1`, the growth was 86.1% in experiment [1]; 90.9% in experiment [2]; 83.9% in [3]; 81.5% in [4]; 93.8% in [5]; 64.7% in experiment [6]. Also, the growth was 75.5% in [7], 91.2% in [8], 92.1% in [9] and 114% in experiment [10].
For the molecule `Cc1cc(C)c(-c2c(C)cc(C)cc2CBr)c(CBr)c1`, the growth in [1] is 85.8%; in experiment [2], 100%; in [3], 102%; in experiment [4] it was 84.6%; in experiment [5], 77.2%; in experiment [6], 106%. Moreover, the growth is 66.4% in experiment [7], 68.6% in [8], 95.8% in experiment [9] and 78.6% in experiment [10].
`O=C1/C(=C2/C=Nc3ccccc32)N(O)c2ccccc21`: the growth in [1] was 56.8%; in [2] it was 77%; in experiment [3], 108%; in experiment [4] it was 95.6%; in experiment [5] it was 91.4%; in [6], 124%. In addition, the growth is 57.1% in [7], 94.2% in [8], 104% in [9] and 104% in experiment [10].
For the molecule `CNc1ccc(NC)c2c1C(=O)c1ccccc1C2=O`, the growth was 70.1% in [1]; 79.1% in [2]; 84% in [3]; 87% in experiment [4]; 91% in [5]; 78.3% in experiment [6]. The growth in experiment [7] was 97.1%; in experiment [8] it was 100%; in [9] it was 92.1%; in [10], 108%.
With `COc1ccc(CNC(=O)C(O)C(Cc2ccccc2)NC(=O)c2[nH]c3ccccc3c(=O)c2C)cc1OC` (stereo not given), the growth in [1] is 102%; in experiment [2], 98.1%; in experiment [3], 104%; in experiment [4], 102%; in experiment [5], 103%; in [6], 110%. Besides, the growth in experiment [7] was 93%; in [8], 103%; in experiment [9], 101%; in experiment [10] it was 123%.
Regarding `CC1SC(c2ccc(OCc3ccccc3)cc2)N(NC(=O)C(O)(c2ccccc2)c2ccccc2)C1=O` (stereo not given), the growth is 61% in experiment [1]; 84.5% in experiment [2]; 49.1% in experiment [3]; 79% in [4]; 38.5% in experiment [5]; 50.7% in experiment [6]. Further, the growth was 24.4% in experiment [7], 49.3% in [8], 59.6% in experiment [9] and 30.8% in experiment [10].
For `O=C(NC(CSSCC(NC(=O)c1ccccc1)C(=O)O)C(=O)O)c1ccccc1` (stereo not given), the growth in experiment [1] is 101%; in experiment [2], 98.7%; in [3], 103%; in [4] it was 95.6%; in experiment [5] it was 107%; in experiment [6] it was 88.3%. Moreover, the growth in experiment [7] is 92.4%; in [8], 104%; in experiment [9], 105%; in [10], 114%.
